# aSyn rescue = rescues yeast growth from alpha-synuclein toxicity; Potency, µM (titrated, usually from 46.1 µM), without a hit: at the top dose growth rescue (activation), usual class: activators; 370,000 compounds, 0.14% hits; Yeast expressing alpha-synuclein, growth rescue, BacTiter-Glo, 24 h; AID 652106; note: potency is the fitted concentration of half-maximal effect; % of control where 0% means no effect; nearly all actives have a fitted effect of over 65% in size
#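 Galactose-induced alpha-syn yeast (OD600=0.02, raffinose-pregrown) + pinned cpd, 24 hr, 30 deg C; growth by BacTiter-Glo luminescence. Growth restoration scores as activation.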
# TDP-43 yeast inh = inhibitors of TDP-43 toxicity in yeast; TDP-43 expressing yeast growth rescue, BacTiter-Glo, 24 h; Potency, µM (top dose mostly 46.1 µM), inactives show at the highest dose growth rescue (activation), hits mostly activators; 410,000 compounds, 1.8% hits; AID 652104; note: potency is the fitted concentration of half-maximal effect; % of control where 0% means no effect; nearly all actives have a fitted effect of over 50% in size
#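 In this qHTS, compounds that restore growth of yeast expressing TDP-43 appear as activators. Cells (OD600=0.02, galactose medium, raffinose-pregrown) are incubated with compound 24 hr at 30 deg C and growth is quantified by BacTiter-Glo.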
# Anesthetic bind = candidate novel general anesthetic via apoferritin binding; P02791; apoferritin/1-aminoanthracene competitive binding, fluorescence; Potency, µM (highest dose often 77.5 µM), inactives show at the top dose activity change, negative = displacement, most hits filed as inhibitors; 350,000 compounds, 0.074% hits; AID 485281; note: potency is the fitted concentration of half-maximal effect; % is set by controls: 0 for no effect and ±100 for the full control effect; nearly all actives have a fitted effect of over 20% in size
# Target sequence (P02791 2-175 limits assumed): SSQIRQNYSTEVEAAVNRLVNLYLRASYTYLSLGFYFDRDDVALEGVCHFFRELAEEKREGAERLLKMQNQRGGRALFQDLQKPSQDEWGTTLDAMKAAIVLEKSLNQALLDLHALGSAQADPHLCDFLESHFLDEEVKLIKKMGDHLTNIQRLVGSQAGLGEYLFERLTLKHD
#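 Read-out: endpoint 1-AMA fluorescence, excitation 380 nm and emission 535 nm, after compounds sit 10 min at room temperature with 10 uM horse-spleen apoferritin in 50% saturated 1-AMA/PBS. Values come from four-parameter Hill fits.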
# pAkt inh = blocks phosphorylation of Akt | Neuro2A IGF-stimulated pAkt S473 HTRF, 20 min; active compounds read low | activity change, % for hits at 50 µM | 360,000 compounds, 0.32% hits; in the data active = activity change below about -80%; inconclusive = mostly about -51% to -80%; note: % is set by controls: 0 for no effect and ±100 for the full control effect
#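 Single-point screen (50 µM final compound) in Neuro2A cells stimulated 20 min with 6 nM IGF at 37 deg C. After lysis, Ser473-phosphorylated Akt read by HTRF (ex 330 nm, em 615/665 nm) as the 665/615 ratio.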
# Mito fusion act = blocks mitochondrial division or promotes mitochondrial fusion; S. cerevisiae fusion-defective mutant growth rescue, CellTiterGlo 48 h; Potency, µM (highest dose often 46.1 µM), inactives show at the top dose growth rescue (activation), most hits filed as activators; 320,000 compounds, 0.23% hits; AID 485298; note: potency is the fitted concentration of half-maximal effect; % of control where 0% means no effect; nearly all actives have a fitted effect of over 45% in size
#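 Growth-rescue viability read-out: after 48 h at the non-permissive 37C in glycerol/ethanol YPEG, yeast mitochondrial fusion mutants are measured by CellTiterGlo luminescence; compounds (23 nl pinned per well) restoring growth score as division inhibitors or fusion activators.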
# CCT modulator = cytosolic chaperonin activity modulation | 360,000 compounds, 0.3% hits | activity change, % (concentration not given with the values), hits read low | AID 651819 | purified chaperonin ATPase assay, HTRF ADP detection, 30 min; in the data active = activity change below about -30%; note: % is set by controls: 0 for no effect and ±100 for the full control effect
#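 Enzyme 40 or 20 nM (batch-dependent) in Tris pH 7.4/KCl/MgCl2/DTT; cpd 76 uM single point; ATP 10 uM; 30 min 37 °C; Transcreener ADP HTRF detection, 30 min RT; ratio 665/615.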
# * = called active by the depositor; i = inactive; ? = inconclusive; / = not tested or not shown; [ ] = dose if it differs, or a comment. Sampled rows, rich in hits. Any-hit rate of the full collection: about 2.5%. Unless noted, calls come from the whole dose curve; as a rule, active = well fitted curve in the direction sought with a large enough effect; inconclusive = small, poorly fitted or top-dose-only effect, or another doubt; inactive = no such curve, though single readings can be large; an effect the other way counts as inactive or inconclusive.
SMILES,aSyn rescue,TDP-43 yeast inh,Anesthetic bind,pAkt inh,Mito fusion act,CCT modulator
Cc1nc(SCC(=O)NCCc2ccccc2)c2oc3ccccc3c2n1,-1%,1%,-4%,i,4%,-1
Cn1c(N)c(C(=O)COC(=O)C2CCC(C(C)(C)C)CC2)c(=O)n(C)c1=O (stereo not drawn),3%,35µM*,?,-108%*,1%,-1
Cc1cc(Nc2ccccc2C(=O)O)n(-c2cccc(Cl)c2)n1,-1%,6%,-2%,i,3%,1
C#CCCCO/N=C1/C[C@@H](O)[C@@H](O)[C@@H]2[C@@H]3C(=O)N(C4CCCCC4)C(=O)[C@H]3CC[C@H]12,/,/,0%[15.3 µM],/,/,/
O=C1c2ccccc2C(=O)N1CCc1c(-c2[nH]c3ccccc3c2CCN2C(=O)c3ccccc3C2=O)[nH]c2ccccc12,0%,20%,/,i,/,-2
COC(=O)c1ccc(CSc2nc(C(F)F)cc(C)c2C#N)o1,0%,11µM*,/,i,/,-3
O=C(Nc1cccc(Oc2ccccc2)c1)C1Cc2c(-c3ccco3)ccnc2O1 (stereo not drawn),-4%,18µM*,/,i,/,-3
O=C(c1cc(C2CC2)nn1-c1ccccc1)N1CCN(c2ccccc2O)CC1,6%,18µM*,/,i,/,-2
CCC(=O)Nc1nc(-c2ccccc2)ns1,/,8.9µM*,-5%,/,3%,3
O=C1CCN(Cc2ccccc2)S(=O)(=O)c2ccccc21,3%,11%,-15%,i,-4%,-5
O=C(c1ccc2nc(-c3ccccc3)c(-c3ccccc3)nc2c1)N1CCCCC1,-1%,35µM*,-19%,i,17%,1
CCc1ccc(CNC(=O)CCCn2c(=O)c3cccn3c3cccnc32)cc1,-4%,12%,-4%,i,11µM*,0
Nc1c(-c2ccccc2)cnn1-c1cccc([N+](=O)[O-])c1,2%,20µM*,?,i,1%,0
COc1ccc(CN2C(=O)C(CC(=O)NC3CCCCC3)CC(C(=O)N(C)C)=C2C)cc1 (stereo not drawn),3.5µM*,-4%,/,i,/,1
Nc1ccccc1SC(CC(=O)c1ccccc1)c1cccc([N+](=O)[O-])c1 (stereo not drawn),19%,25µM*,/,i,/,1
CC(=O)Nc1ccc(-c2csc(Nc3cc(C)ccn3)n2)cc1,-23%,16µM*,-19%,i,-8%,0
O=C(c1cccc(Cl)c1)N1c2ncnn2C2(CCCCC2)[C@@H]2CCCC[C@@H]21,/,13µM*,-11%,/,/,/
CCCNS(=O)(=O)/C=C/c1ccccc1,6%,15%[9.22 µM],-10%,i,2%,-1
COc1cc(C2NC(=O)NC(C)=C2C(=O)OC(C)(C)C)ccc1OCC(N)=O (stereo not drawn),/,21%,-4%,/,5%,0
O=C(NCC1CCOCC1)c1ccc(-c2ccc(F)c(F)c2)c2ccoc12,9%,25µM*,/,i,/,1
CCN1CCN(C(=O)/C(C#N)=C/c2ccc(OC(F)F)cc2)CC1,1%,11%,1%,i,-1%,-1
O=C(Nc1ccccc1Br)c1cnn2c1NC(=C1CC1)C=C2C(F)F,2%,/,/,/,/,/
O=C1C(=O)N(CC2CCCO2)C(c2ccccc2[N+](=O)[O-])/C1=C(/O)c1ccccc1 (stereo not drawn),1%,-6%,-5%,i,-2%,-49*
Cc1cc(NC(=O)CCCC(=O)OCC(F)(F)C(F)F)cc(C)c1C(=O)O,0%,11%,-12%,-112%*,1%,1
CCOc1cc(S(=O)(=O)NC2CCCCC2)ccc1F,5%,?,-19%,i,1%,1
SMILES,aSyn rescue,TDP-43 yeast inh,Anesthetic bind,pAkt inh,Mito fusion act,CCT modulator
O=C(OCc1ccccc1Cl)c1cccnc1Cl,0%,13%,?,/,0%,-3
Cc1ccc(OCc2nc(-c3ccccn3)n[nH]2)cc1,?,13µM*,-23%,i,-3%,4
Cc1ccn2c(Nc3ccccc3C)c(-c3ccccn3)nc2c1,1%,-25%,-15%,i,5%,-1
CCOC(=O)c1ccccc1NC(=S)N1CCC(C)CC1,1%,11µM*,-14%,i,0%,-1
CC(C)COc1ccc(C(=O)Nc2onc3c2CCCC3)cc1,/,20%,?,/,/,/
COc1ccc(CCNS(=O)(=O)c2cccc(S(=O)(=O)N3CCCC3)c2)cc1OC,6%,17%,-22%,i,4%,-2
CCn1c(CSc2nc3ccccc3s2)nnc1SCC(=O)c1ccc2c(c1)OCCO2,-6%,30%,?,-108%*,22%,0
CC(C)CN(C)c1ccc(/C=C2\C=Cc3ccccc32)cc1,19%,/,/,/,/,/
Cc1ccc2c(/C=C/c3ccc(N(C)C)cc3)ccnc2c1,-14%,/,/,/,/,/
O=C(CCN1C(=O)c2ccccc2C1=O)NC1=NCCS1,-5%,4%,-3%,-112%*,0%,3
COc1cccc(CNC(=O)C2CCC(CNS(=O)(=O)c3ccc(Br)s3)CC2)c1 (stereo not drawn),/,18%,-10%,/,/,/
Cc1ccc(F)cc1NC(=O)COC(=O)c1ccc(S(C)(=O)=O)c([N+](=O)[O-])c1,-10%,/,/,/,/,/
CC(C)(C)c1cc(NC(=O)COC(=O)c2ccccc2)n(-c2ccccc2)n1,5%,?,/,i,/,1
O=C1C=C(c2ccc(CO)cc2)C[C@@H](c2ccc(F)cc2)C1,14%,35µM*,/,i,/,0
CN(C)c1ccc(/C=C/c2cnnc3ccccc23)cc1,-30%,/,/,/,/,/
O=C(c1cnn(-c2ccccc2)c1)c1cc(F)ccc1O,8%,10µM*,1%,i,4%,-1
CCOc1ccccc1NC(=O)CSc1nc(N)c(C#N)cc1C#N,-4%,-5%,-20%,-96%*,1%,-2
O=[N+]([O-])c1ccccc1-c1ccc(C(=S)N2CCCCC2)o1,4%,?,?,i,1%,-5
Cn1ncc2c(NCc3ccco3)ncnc21,-20%,/,/,/,/,/
CC(C)c1ccc(OCc2cc(=O)n3c(-c4ccccc4)csc3n2)cc1,/,4%,-16%,/,/,/
CCOc1nc(C#N)nc(N2CCOCC2)n1,1%,/,/,/,/,/
CC1(C)CCC[C@@]2(C)CC=C(C(=O)O)[C@@H]3C[C@]312,?,11µM*,/,i,5%,0
COc1ccccc1C1=Nn2c(nnc2-c2ccccc2O)SC1,/,/,-22%,/,/,/
O=S(=O)(c1cccc(Cl)c1)N1CCN(c2nc(-c3cccs3)nc3ccccc23)CC1,1%,/,/,/,/,/
COc1cccc(CNC(=O)COC(=O)c2ccc(S(C)(=O)=O)c([N+](=O)[O-])c2)c1,-1%,/,/,/,/,/
COc1ccc(Nc2ccccc2C(=O)O)cc1,15%,-26%,-4%,i,-2%,0

# Screening results: PubChem BioAssay, National Center for Advancing Translational Sciences (NCATS)
